Source: PubChem (National Center for Advancing Translational Sciences (NCATS))
MCF10A rerep – induces DNA re-replication in MCF 10a normal breast cells. MCF 10A DNA re-replication, Hoechst nuclear intensity, 48 h. Potency, µM (top dose mostly 46.1 µM), most hits filed as activators. 350,000 compounds, 2.9% hits; note: nearly all actives have a fitted effect of over 50% in size
SW480 rerep – DNA re-replication induction in SW480 cells | SW480 DNA re-replication, Hoechst DNA content imaging, 48 h | 340,000 compounds, 1.8% hits | Potency, µM (titrated, usually from 46.1 µM), most hits filed as activators; note: nearly all actives have a fitted effect of over 55% in size
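Hoechst fluorescence of nuclei (405 nm excitation, 500-530 nm emission) measured by plate-scanning imager after 48 hr compound exposure at 37 C; re-replication scored as increased number of nuclei with elevated intensity.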
KB-V1 cytotox – kills drug-selected multidrug resistant KB-V1 cells; Potency, µM (series often up to 46.1 µM), usual class: cytotoxic; 400,000 compounds, 3.4% hits; KB-V1 MDR cells viability, CellTiter-Glo, 72 h; note: nearly all actives have a fitted effect of over 60% in size
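Cytotoxicity toward P-gp-expressing KB-V1 cells was determined as loss of CellTiter-Glo luminescence after 72 h at 37 degrees C. Compounds were tested in quantitative HTS format across a concentration range, with curves fitted to normalized data.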
KB-3-1 cytotox – kills parental KB-3-1 adenocarcinoma cells. 400,000 compounds, 1.4% hits. Potency, µM (top dose mostly 46.1 µM), actives largely listed as cytotoxic. KB-3-1 viability, CellTiter-Glo ATP luminescence, 72 h; note: nearly all actives have a fitted effect of over 60% in size
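Here the drug-naive KB-3-1 line serves as comparator for MDR sub-line selectivity; cells received compound titrations, 72 h at 37 °C, then CellTiter-Glo readout.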
ELG1 DNA repair – blocks ELG1-dependent DNA repair in HEK293T cells; HEK293T ELG1-luciferase reporter, luminescence, 16 h; DNA damage induced by 5-fluorouridine; Potency, µM (series often up to 46.1 µM), actives largely listed as inhibitors; 330,000 compounds, 2.3% hits; AID 504467; note: nearly all actives have a fitted effect of over 55% in size
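HEK293T cells expressing luciferase-tagged ELG1 (2,000/well) received 5-Fluorouridine plus compound or DMSO for 16 hr at 37 °C. Luciferase was read by ONE-Glo luminescence after 30 min at room temperature.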
Numbers stand for hits. This is a sample that favours compounds with a hit; in the whole collection about 8.1% have one here. Calls come from the whole dose curve; as a rule, active = well fitted curve in the direction sought with a large enough effect; inconclusive = small, poorly fitted or top-dose-only effect, or another doubt; inactive = no such curve, though single readings can be large; an effect the other way counts as inactive or inconclusive.

Screening CCCCN(C(C)=O)c1c(CC)nc2ccc(C(=O)NCc3cccs3)cn12 returned KB-V1 cytotox inactive and KB-3-1 cytotox inactive.
Screening Oc1ccc(CN2CCN(c3ccccc3)CC2)c2cccnc12 returned MCF10A rerep inconclusive, SW480 rerep inconclusive, KB-V1 cytotox inactive, KB-3-1 cytotox inconclusive and ELG1 DNA repair inconclusive.
`COc1ccc(C(=O)N2CCN(c3ccc([N+](=O)[O-])c(-n4nc(C)cc4C)c3)CC2)cc1` gave MCF10A rerep inactive, SW480 rerep inactive, KB-V1 cytotox inconclusive, KB-3-1 cytotox inconclusive and ELG1 DNA repair inactive.
Screening Cc1ccc(-n2c3c(cc(C(=O)NCc4ccco4)c2=O)C(=O)CCC3)cc1 returned MCF10A rerep inactive, SW480 rerep inactive, KB-V1 cytotox inactive, KB-3-1 cytotox inactive and ELG1 DNA repair inconclusive.
Screening COc1ccccc1-c1cnc(C(O)c2ccc(CN3CCCCC3)cc2)[nH]1 (stereo unspecified) returned KB-V1 cytotox inactive and KB-3-1 cytotox inactive.
O=C(Nc1ccc(Cl)cc1)N1CCC(c2nc(-c3ccccc3Cl)no2)CC1 was read as MCF10A rerep inconclusive, SW480 rerep inactive, KB-V1 cytotox inactive, KB-3-1 cytotox inconclusive and ELG1 DNA repair 13µM.
Screening Cc1cccc(-c2ncc(CN3CCN(CCC(C)C)C(CCO)C3)cn2)c1 (stereo unspecified) returned MCF10A rerep inactive, SW480 rerep 23µM, KB-V1 cytotox inconclusive, KB-3-1 cytotox inactive and ELG1 DNA repair inactive.
For COc1ccc(CCN(C)Cc2ccc(C(=O)Nc3ccccc3)cc2)cc1OC the results were MCF10A rerep inconclusive, SW480 rerep inconclusive, KB-V1 cytotox inactive, KB-3-1 cytotox inactive and ELG1 DNA repair 7.3µM.
Screening O=C(CSc1nnc(Cn2nnc(-c3ccccc3)n2)n1-c1ccccc1)Nc1ccc(F)cc1 returned MCF10A rerep inactive, SW480 rerep inactive, KB-V1 cytotox inactive, KB-3-1 cytotox inactive and ELG1 DNA repair inactive.
For Cc1cc(C)cc(Nc2cnn(C34CC5CC(CC(CC(=O)O)(C5)C3)C4)c(=O)c2Cl)c1 the results were MCF10A rerep 23.1µM, SW480 rerep inconclusive, KB-V1 cytotox inactive, KB-3-1 cytotox inactive and ELG1 DNA repair inactive.
CC1=CCC(C(=O)O)C(C(=O)Nc2ccc(-c3nc4ccc(C)cc4s3)cc2)C1 (stereo unspecified) was read as MCF10A rerep inconclusive, SW480 rerep inactive, KB-V1 cytotox inconclusive, KB-3-1 cytotox inactive and ELG1 DNA repair inconclusive.
For S=C(c1ccc2c(c1)OCO2)N1CCN(c2cccc(Cl)c2)CC1 the results were MCF10A rerep 1.5µM, SW480 rerep 5.2µM, KB-V1 cytotox inconclusive and KB-3-1 cytotox 4.1µM.
Screening Cc1cccc(C2=NN(c3ccc(Br)cc3)[C@@H](C(=O)N3CCOC3=O)[C@@H]2c2ccc(Cl)cc2)c1 returned MCF10A rerep inconclusive, SW480 rerep 8.2µM, KB-V1 cytotox inactive, KB-3-1 cytotox inactive and ELG1 DNA repair inactive.
For O=C(COc1ccc(Cl)cc1)N(Cc1ccco1)c1ccccn1 the results were KB-V1 cytotox inactive and KB-3-1 cytotox inactive.
Screening CCCc1nc2sc3c(SCC(=O)NCc4ccco4)ncnc3c2c2c1CCC2 returned MCF10A rerep 9.2µM, SW480 rerep 15µM, KB-V1 cytotox 12µM, KB-3-1 cytotox inconclusive and ELG1 DNA repair inconclusive.
Screening COc1ccc(OC)c(NC(=O)C2=C(C)NC(=O)NC2c2cccs2)c1 (stereo unspecified) returned MCF10A rerep inactive, SW480 rerep inactive, KB-V1 cytotox inactive, KB-3-1 cytotox inactive and ELG1 DNA repair inactive.
`CC1(c2ccc(OC(F)F)cc2)NC(=O)N(CC(=O)NC2CCCC2)C1=O` (stereo unspecified) gave MCF10A rerep inactive, SW480 rerep inactive, KB-V1 cytotox inactive, KB-3-1 cytotox inactive and ELG1 DNA repair inactive.
For O=C1CN(C(=O)c2ccccc2Br)C(c2ccc(F)cc2)c2cc(F)ccc2N1 (stereo unspecified) the results were MCF10A rerep inactive, SW480 rerep inactive, KB-V1 cytotox inactive, KB-3-1 cytotox inactive and ELG1 DNA repair inactive.
O=C(NCCCN1CCN(Cc2ccccc2)CC1)C1CCN(c2nnc(-n3cccc3)s2)CC1 was read as MCF10A rerep inactive, SW480 rerep inactive, KB-V1 cytotox inactive, KB-3-1 cytotox inactive and ELG1 DNA repair 7.08µM.
CCOC(=O)Nc1sc2nc(C)cc(C)c2c1-n1cccc1 was read as MCF10A rerep inactive, SW480 rerep inactive, KB-V1 cytotox 18µM, KB-3-1 cytotox inconclusive and ELG1 DNA repair inconclusive.
Screening Cc1ccc(CSc2nc3ccccc3c(=O)n2Cc2ccco2)cc1 returned MCF10A rerep inconclusive, SW480 rerep inactive, KB-V1 cytotox inconclusive, KB-3-1 cytotox inconclusive and ELG1 DNA repair inconclusive.
Screening CCOC(=O)C(=CNc1cc(C)ccc1C)C(=O)OCC returned MCF10A rerep inactive, SW480 rerep inactive, KB-V1 cytotox 13µM, KB-3-1 cytotox inactive and ELG1 DNA repair inconclusive.
Screening O=C1CC(c2ccccc2)Cc2[nH]c(=O)c(C(=O)Nc3cccc(F)c3)cc21 (stereo unspecified) returned KB-V1 cytotox inactive and KB-3-1 cytotox inactive.
CCOc1ccccc1C(=O)NC1CCNCC1 was read as MCF10A rerep inactive, SW480 rerep inactive, KB-V1 cytotox inconclusive, KB-3-1 cytotox inactive and ELG1 DNA repair inactive.
Nc1nonc1-n1nnc(C(=O)N/N=C/c2ccc(OCc3cccc(Cl)c3)cc2)c1CN1CCCCC1 was read as MCF10A rerep inactive, SW480 rerep inactive, KB-V1 cytotox inactive, KB-3-1 cytotox inactive and ELG1 DNA repair inactive.
For O=C(CC1(O)C(=O)N(Cc2ccccc2)c2ccc(Br)cc21)c1ccccc1 (stereo unspecified) the results were KB-V1 cytotox inactive and KB-3-1 cytotox inactive.
Screening CCOCCCn1c(=NC(=O)c2cccs2)c(C#N)cc2c(=O)n3cccc(C)c3nc21 returned MCF10A rerep 9.2µM, SW480 rerep inconclusive, KB-V1 cytotox inconclusive, KB-3-1 cytotox inactive and ELG1 DNA repair inactive.
Screening COC(=O)CCC(=O)NC(=S)Nc1ccc(S(=O)(=O)Nc2cc(OC)nc(OC)n2)cc1 returned MCF10A rerep inactive, SW480 rerep 2.6µM, KB-V1 cytotox inactive, KB-3-1 cytotox inactive and ELG1 DNA repair inactive.
`COc1cc(/C=C(\C#N)c2nc3ccc(C)cc3[nH]2)ccc1OC(C)C` gave KB-V1 cytotox inactive and KB-3-1 cytotox inactive.
Screening COc1ccc(NC(=O)CSc2nc3ccccc3n2CC(=O)NCc2ccc(F)cc2)cc1 returned KB-V1 cytotox inactive and KB-3-1 cytotox inactive.
For CCCCCCc1cc2cc(-c3nnc(-c4ccccc4OC)o3)c(=O)oc2cc1O the results were MCF10A rerep inactive, SW480 rerep 1.16µM, KB-V1 cytotox 16.4µM, KB-3-1 cytotox inconclusive and ELG1 DNA repair 7.31µM.
Screening CNC[C@@H](Cc1ccccc1)NC[C@@H](CC1CCCCC1)NCCCc1ccccc1 returned MCF10A rerep inactive, SW480 rerep inactive, KB-V1 cytotox inactive, KB-3-1 cytotox inconclusive and ELG1 DNA repair inconclusive.
`CC(=O)NC12CC3CC(C1)CC(C(=O)Nc1nc4ccc(F)cc4s1)(C3)C2` gave MCF10A rerep inactive, SW480 rerep inactive, KB-V1 cytotox inactive, KB-3-1 cytotox inactive and ELG1 DNA repair inactive.
`CC1O[C@@H](OCC2O[C@@H](Oc3cc(O)c4c(c3)OC(c3ccc(O)cc3)CC4=O)[C@H](O)[C@@H](O)[C@@H]2O)[C@H](O)[C@H](O)[C@H]1O` (stereo partly specified) gave MCF10A rerep inactive, SW480 rerep inactive, KB-V1 cytotox inactive, KB-3-1 cytotox inactive and ELG1 DNA repair inactive.
Screening CSc1nc(=O)[nH]c2nc[nH]c12 returned KB-V1 cytotox inactive and KB-3-1 cytotox inactive.
For CN(CC(=O)Nc1cccc(F)c1)C(=O)/C=C/c1ccc(S(=O)(=O)N2CCCCCC2)cc1 the results were MCF10A rerep inactive, SW480 rerep inactive, KB-V1 cytotox 18µM and KB-3-1 cytotox inactive.
